Counter-ions that a name gives are not always drawn.
System: NCI-H1688
Test: inhibition of cell viability relative to untreated control (fraction); higher = stronger growth inhibition, active = 0.5 or more
Conditions: 30 µM; 24 h
Outline: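 NCI-H1688 small cell lung cancer cells were plated in 96-well plates at 3 × 10^3 cells/well, and 24 h later they were exposed to a natural compound library (TargetMol) at 30 µM for 24 h at 37°C with 5% CO2. Viability was measured in triplicate using Cell Counting Kit-8, read as absorbance at 450 nm. Inhibition of cell viability is given as a fraction, calculated from viability normalised to untreated cells.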

SMILES | inhibition of cell viability
COC(=O)C1=CO[C@@H](O[C@@H]2O[C@H](CO)[C@@H](O)[C@H](O)[C@H]2O)[C@@H]2[C@@H](C)[C@@H](O)C[C@H]12 [Loganin] | 0.0696 (inactive)
C[C@H]1O[C@@H](O[C@H]2[C@@H](O)C[C@H](O[C@H]3[C@@H](O)C[C@H](O[C@H]4CC[C@@]5(C)[C@H](CC[C@@H]6[C@@H]5CC[C@]5(C)[C@@H](C7=CC(=O)OC7)CC[C@]65O)C4)O[C@@H]3C)O[C@@H]2C)C[C@H](O)[C@@H]1O [Digitoxin] | 0.981 (active)
CC(=O)OC(C)C(C)C(=O)OCC12C3CC(C)(C)[C@H](O[C@@H]1C[C@]1(C)C3=CCC3C4(C)CCC(O[C@@H]5O[C@H](C(=O)O)[C@@H](O[C@H]6O[C@H](CO)[C@@H](O)[C@H](O)[C@H]6O)[C@H](O)[C@H]5O[C@@H]5OC[C@@H](O)[C@H](O)[C@H]5O)[C@](C)(CO)C4CCC31C)C2O (stereo partly specified) [Sodium Aescinate] | 0.524 (active)
CC1C(=O)OC2C(O)C34C5CC(C(C)(C)C)C36C(OC(=O)C6O)OC4(C(=O)O5)C12O (stereo unspecified) [Ginkgolide B] | -0.0261 (inactive)
OC[C@H]1O[C@@H](O[C@@H]2OC=C[C@H]3[C@H](O)[C@@H]4O[C@]4(CO)[C@@H]23)[C@H](O)[C@@H](O)[C@@H]1O [Catalpol] | -0.0576 (inactive)
Cc1cccc2c3c(ccc12)C1=C(C(=O)C3=O)[C@@H](C)CO1 [Dihydrotanshinone I] | 0.992 (active)
N[C@@H](Cc1c[nH]c2ccc(O)cc12)C(=O)O [L-5-Hydroxytryptophan] | 0.0989 (inactive)
C[C@]12CC[C@@H]3c4ccc(O)cc4CC[C@H]3[C@@H]1CC[C@@H]2O [Estradiol] | 0.296 (inactive)
COC(=O)[C@@H]1[C@H]2C[C@H]3c4[nH]c5ccccc5c4CCN3C[C@@H]2CC[C@@H]1O [Yohimbine hydrochloride] | 0.0994 (inactive)
CC(C)CCC[C@@H](C)[C@H]1CC[C@H]2[C@@H]3CC=C4C[C@@H](O)CC[C@]4(C)[C@H]3CC[C@]12C [Cholesterol] | -0.0392 (inactive)
Cc1ncc(CO)c(CO)c1O [Pyridoxine hydrochloride] | 0.171 (inactive)
C[C@H]1CC[C@@]2(OC1)O[C@H]1C[C@H]3[C@@H]4CC[C@@H]5C[C@@H](O)CC[C@]5(C)[C@H]4CC[C@]3(C)[C@H]1[C@@H]2C [Sarsasapogenin] | -0.0422 (inactive)
COc1c2occc2cc2ccc(=O)oc12 [8-Methoxypsoralen] | 0.302 (inactive)
COc1cc2ccc(=O)oc2cc1OC [Scoparone] | -0.0332 (inactive)
CC(=O)[C@@]1(O)CC[C@H]2[C@@H]3CCC4=CC(=O)CC[C@]4(C)[C@H]3CC[C@@]21C [Hydroxyprogesterone] | 0.102 (inactive)
OC[C@H]1O[C@@H](Oc2cc(O)cc(/C=C/c3ccc(O)cc3)c2)[C@H](O)[C@@H](O)[C@@H]1O [Piceid] | 0.175 (inactive)
C[C@H](CCC(=O)O)[C@H]1CC[C@H]2[C@@H]3[C@H](O)C[C@@H]4C[C@H](O)CC[C@]4(C)[C@H]3C[C@H](O)[C@]12C [Cholic Acid] | -0.419 (inactive)
NC(=O)CCC(N)C(=O)O (racemic) [DL-Glutamine] | -0.221 (inactive)
COc1cc(C=O)ccc1OC(C)=O [Acetylvanillin] | -0.295 (inactive)
C[C@H](CCC(=O)O)[C@H]1CC[C@H]2[C@@H]3CC[C@@H]4C[C@H](O)CC[C@]4(C)[C@H]3CC[C@]12C [Lithocholic acid] | -0.0194 (inactive)
CC1(C)[C@@H](O[C@H]2O[C@H](C(=O)O)[C@@H](O)[C@H](O)[C@H]2O[C@@H]2O[C@H](C(=O)O)[C@@H](O)[C@H](O)[C@H]2O)CC[C@]2(C)[C@H]3C(=O)C=C4[C@@H]5C[C@@](C)(C(=O)O)CC[C@]5(C)CC[C@@]4(C)[C@]3(C)CC[C@@H]12 [Glycyrrhizin (Glycyrrhizic Acid)] | -0.0055 (inactive)
CC[C@@]1(O)C(=O)OCc2c1cc1n(c2=O)Cc2cc3cc(O)ccc3nc2-1 [10-Hydroxycamptothecin] | 0.98 (active)
O=C(/C=C/C=C/c1ccc2c(c1)OCO2)N1CCCCC1 [Piperine] | -0.249 (inactive)
CC(=O)Oc1c(C)c(C)c2c(c1C)CCC(C)(CCC[C@H](C)CCC[C@H](C)CCCC(C)C)O2 (stereo partly specified) [Vitamin E Acetate] | -0.0362 (inactive)
COc1c2occc2c(OC)c2c(=O)cc(C)oc12 [Khellin] | 0.168 (inactive)
NC(=O)NC1NC(=O)NC1=O (stereo unspecified) [Allantoin] | 0.00777 (inactive)

From the supplement of paper PMC11634586
